The experiment addresses T1, CRBN, Q96SW2.
T1 chain: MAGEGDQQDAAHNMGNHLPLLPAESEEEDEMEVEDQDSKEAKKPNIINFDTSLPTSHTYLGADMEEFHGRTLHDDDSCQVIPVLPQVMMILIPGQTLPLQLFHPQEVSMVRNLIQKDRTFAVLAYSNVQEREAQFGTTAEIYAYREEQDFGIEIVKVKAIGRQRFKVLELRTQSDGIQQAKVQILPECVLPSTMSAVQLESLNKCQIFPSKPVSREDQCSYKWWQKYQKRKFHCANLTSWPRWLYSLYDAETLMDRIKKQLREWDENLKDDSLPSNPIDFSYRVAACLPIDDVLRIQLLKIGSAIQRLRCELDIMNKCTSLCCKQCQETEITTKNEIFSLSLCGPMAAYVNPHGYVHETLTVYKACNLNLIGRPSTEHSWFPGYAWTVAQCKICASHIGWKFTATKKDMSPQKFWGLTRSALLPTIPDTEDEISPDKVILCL
Kind of experiment: log2 fold change of degron read counts, EGFP-low vs EGFP+ sorted cells (limma voom), compound-induced degradation; higher = more compound-induced degradation of the degron-EGFP fusion; degrons are variants of IKZF1/3 zinc finger 2; compound dose not given here. The following applies: Jurkat, 18 h.

Setting [1] is: compound: compound 19 (5-tert-butyl-thalidomide).
Where [2] appears, read: compound: compound 22 (5-morpholino-thalidomide).
The mark [3] stands for this setting: compound: compound 33 (diphenyl IMiD analogue).

Results on 28 sequences are retold here after the supplement of paper PMC12645437, “Orthogonal IMiD-Degron Pairs Induce Selective Protein Degradation in Cells” (ACS Chemical Biology, 2025).

In all, about 8,300 sequences were measured (“log2 fold change of degron read counts, EGFP-low vs EGFP+ sorted cells (limma voom), compound-induced degradation”: median about -1.1, highest 2% from about 3.2 on). The list comes from a sample in which the highest values are over-represented; it also holds similar and randomly drawn sequences.
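Further: pooled lentiviral library of zinc finger degron-EGFP fusions in mCherry-positive Jurkat cells, FACS-sorted after compound exposure, with degron abundance counted by next-generation sequencing.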

B1: 46F_47N_49P_50I_52G_53H_54Y_55F_67L_, Q9UKT9 (peptide)
chain: FNCPICGHYFTQKGNLLRHIKL
Regarding B1, the “log2 fold change of degron read counts” value reads like this: under setting [1], -1.6; under setting [2], -1.7; under setting [3], -1.47; (compound: thalidomide) -1.44.

B2: 46F_47F_49S_50V_52G_53H_54K_55F_67L_, Q9UKT9 (peptide)
chain: FFCSVCGHKFTQKGNLLRHIKL
As to B2, the “log2 fold change of degron read counts” value reads like this: under setting [1], -1.05; under setting [2], -2.36; under setting [3], -2.5; (compound: thalidomide) -2.6.

B3: 46F_47C_49S_50V_52G_53H_54V_55F_67L_, Q9UKT9 (peptide)
chain: FCCSVCGHVFTQKGNLLRHIKL
In the case of B3, the “log2 fold change of degron read counts” value under setting [1] is -1.81, the “log2 fold change of degron read counts” value under setting [2] was -2.39, the “log2 fold change of degron read counts” value under setting [3] was -2.47 and the “log2 fold change of degron read counts” value (compound: thalidomide) is -2.11.

B4: 46F_47G_49P_50I_52G_53A_54S_55F_67L_, Q9UKT9 (peptide)
chain: FGCPICGASFTQKGNLLRHIKL
Consider B4, for which the “log2 fold change of degron read counts” value is, setting by setting: under setting [1], 3.27; under setting [2], 2.28; under setting [3], 2.49; (compound: thalidomide) 1.31.

B5: 46F_47F_49N_50I_52G_53A_54S_55F_67L_, Q9UKT9 (peptide)
chain: FFCNICGASFTQKGNLLRHIKL
Regarding B5, the “log2 fold change of degron read counts” value was 2.16 under setting [1], 2.55 under setting [2], 1.2 under setting [3] and -0.157 (compound: thalidomide).

B6: 46F_47H_49P_50I_52G_53A_54S_55F_67L_, Q9UKT9 (peptide)
chain: FHCPICGASFTQKGNLLRHIKL
With B6, the “log2 fold change of degron read counts” value under setting [1] was 2.77, the “log2 fold change of degron read counts” value under setting [2] was determined as 2.54, the “log2 fold change of degron read counts” value under setting [3] worked out at 2.08 and the “log2 fold change of degron read counts” value (compound: thalidomide) was found to be 0.926.

B7: 46F_47F_49P_50I_52G_53A_54S_55F_67L_, Q9UKT9 (peptide)
chain: FFCPICGASFTQKGNLLRHIKL
B7: the “log2 fold change of degron read counts” value came out at 3.26 under setting [1], 3.18 under setting [2], 2.18 under setting [3] and 1.74 (compound: thalidomide).

B8: 46F_47T_49P_50I_52G_53A_54S_55F_67L_, Q9UKT9 (peptide)
chain: FTCPICGASFTQKGNLLRHIKL
B8: the “log2 fold change of degron read counts” value by setting is: under setting [1], 2.17; under setting [2], 3.02; under setting [3], 2.88; (compound: thalidomide) 3.23.

B9: 46F_47I_49D_50I_52G_53A_54R_55F_67L_, Q9UKT9 (peptide)
chain: FICDICGARFTQKGNLLRHIKL
On to B9, for which the “log2 fold change of degron read counts” value is -0.557 under setting [1], 1.75 under setting [2], 0.63 under setting [3] and 1.41 (compound: thalidomide).

B10: 46F_47G_49N_50V_52G_53A_54W_55F_67L_, Q9UKT9 (peptide)
chain: FGCNVCGAWFTQKGNLLRHIKL
In the case of B10, the “log2 fold change of degron read counts” value under setting [1] was -1.56, the “log2 fold change of degron read counts” value under setting [2] is -2, the “log2 fold change of degron read counts” value under setting [3] was -0.753 and the “log2 fold change of degron read counts” value (compound: thalidomide) is -1.74.

B11: 46F_47F_49D_50I_52G_53A_54Y_55F_67L_, Q9UKT9 (peptide)
chain: FFCDICGAYFTQKGNLLRHIKL
Regarding B11, the “log2 fold change of degron read counts” value is, setting by setting: under setting [1], 2.55; under setting [2], 1.36; under setting [3], -0.119; (compound: thalidomide) -1.9.

B12: 46F_47K_49P_50I_52G_53A_54G_55F_67L_, Q9UKT9 (peptide)
chain: FKCPICGAGFTQKGNLLRHIKL
Consider B12, for which the “log2 fold change of degron read counts” value was 2.08 under setting [1], -0.359 under setting [2], -0.702 under setting [3] and 0.6 (compound: thalidomide).

B13: 46F_47L_49P_50I_52G_53A_54G_55F_67L_, Q9UKT9 (peptide)
chain: FLCPICGAGFTQKGNLLRHIKL
For the sequence B13, the “log2 fold change of degron read counts” value is, setting by setting: under setting [1], 1.86; under setting [2], 0.187; under setting [3], 1.6; (compound: thalidomide) 1.01.

B14: 46F_47W_49P_50I_52G_53A_54G_55F_67L_, Q9UKT9 (peptide)
chain: FWCPICGAGFTQKGNLLRHIKL
As for B14, the “log2 fold change of degron read counts” value is, setting by setting: under setting [1], 3.3; under setting [2], 2.73; under setting [3], 1.87; (compound: thalidomide) 0.518.

B15: 46F_47Y_49P_50I_52G_53A_54G_55F_67L_, Q9UKT9 (peptide)
chain: FYCPICGAGFTQKGNLLRHIKL
B15: the “log2 fold change of degron read counts” value is 2.99 under setting [1], 2.02 under setting [2], 2.1 under setting [3] and -0.123 (compound: thalidomide).

B16: 46F_47S_49P_50I_52G_53A_54G_55F_67L_, Q9UKT9 (peptide)
chain: FSCPICGAGFTQKGNLLRHIKL
With B16, the “log2 fold change of degron read counts” value under setting [1] turned out to be 2.83, the “log2 fold change of degron read counts” value under setting [2] turned out to be 1.27, the “log2 fold change of degron read counts” value under setting [3] is 1.76 and the “log2 fold change of degron read counts” value (compound: thalidomide) came to 0.755.

B17: 46F_47T_49P_50I_52G_53A_54G_55F_67L_, Q9UKT9 (peptide)
chain: FTCPICGAGFTQKGNLLRHIKL
With B17, the “log2 fold change of degron read counts” value is 1.55 under setting [1], 2.19 under setting [2], 2.35 under setting [3] and 2.4 (compound: thalidomide).

B18: 46F_47D_49P_50I_52G_53A_54G_55F_67L_, Q9UKT9 (peptide)
chain: FDCPICGAGFTQKGNLLRHIKL
Take B18: the “log2 fold change of degron read counts” value runs as follows: under setting [1], 2.33; under setting [2], -0.146; under setting [3], 0.564; (compound: thalidomide) 1.11.

B19: 46F_47Q_49P_50I_52G_53A_54G_55F_67L_, Q9UKT9 (peptide)
chain: FQCPICGAGFTQKGNLLRHIKL
For the sequence B19, the “log2 fold change of degron read counts” value under setting [1] was 2.39, the “log2 fold change of degron read counts” value under setting [2] came to 2.05, the “log2 fold change of degron read counts” value under setting [3] came out at 1.77 and the “log2 fold change of degron read counts” value (compound: thalidomide) is 3.69.

B20: 46F_47G_49P_50I_52G_53A_54G_55F_67L_, Q9UKT9 (peptide)
chain: FGCPICGAGFTQKGNLLRHIKL
Take B20: the “log2 fold change of degron read counts” value under setting [1] was determined as 3.28, the “log2 fold change of degron read counts” value under setting [2] came out at 1.32, the “log2 fold change of degron read counts” value under setting [3] amounted to 2.32 and the “log2 fold change of degron read counts” value (compound: thalidomide) was found to be 0.446.

B21: 46F_47R_49P_50I_52G_53A_54G_55F_67L_, Q9UKT9 (peptide)
chain: FRCPICGAGFTQKGNLLRHIKL
In the case of B21, the “log2 fold change of degron read counts” value came to 2.23 under setting [1], 1.8 under setting [2], 2.28 under setting [3] and 1.55 (compound: thalidomide).

B22: 46F_47V_49P_50I_52G_53A_54G_55F_67L_, Q9UKT9 (peptide)
chain: FVCPICGAGFTQKGNLLRHIKL
With B22, the “log2 fold change of degron read counts” value under setting [1] was determined as 1.09, the “log2 fold change of degron read counts” value under setting [2] was found to be 3.08, the “log2 fold change of degron read counts” value under setting [3] is 2.04 and the “log2 fold change of degron read counts” value (compound: thalidomide) was determined as 2.98.

B23: 46F_47A_49P_50I_52G_53A_54G_55F_67L_, Q9UKT9 (peptide)
chain: FACPICGAGFTQKGNLLRHIKL
Take B23: the “log2 fold change of degron read counts” value by setting is: under setting [1], 3.61; under setting [2], 1.67; under setting [3], 0.663; (compound: thalidomide) 0.803.

B24: 46F_47E_49D_50Q_52G_53A_54Y_55F_67L_, Q9UKT9 (peptide)
chain: FECDQCGAYFTQKGNLLRHIKL
On to B24, for which the “log2 fold change of degron read counts” value by setting is: under setting [1], -2.99; under setting [2], -3.59; under setting [3], -2.13; (compound: thalidomide) -2.26.

B25: 46F_47G_49D_50Q_52G_53A_54T_55F_67L_, Q9UKT9 (peptide)
chain: FGCDQCGATFTQKGNLLRHIKL
Take B25: the “log2 fold change of degron read counts” value by setting is: under setting [1], -1.78; under setting [2], -2.27; under setting [3], -1.3; (compound: thalidomide) -2.71.

B26: 46F_47W_49E_50I_52G_53A_54F_55F_67L_, Q9UKT9 (peptide)
chain: FWCEICGAFFTQKGNLLRHIKL
In the case of B26, the “log2 fold change of degron read counts” value is 3.03 under setting [1], 3.13 under setting [2], 2.12 under setting [3] and -0.452 (compound: thalidomide).

B27: 46F_47T_49P_50I_52G_53A_54I_55F_67L_, Q9UKT9 (peptide)
chain: FTCPICGAIFTQKGNLLRHIKL
Consider B27, for which the “log2 fold change of degron read counts” value is, setting by setting: under setting [1], -0.365; under setting [2], 1.34; under setting [3], 2.33; (compound: thalidomide) 2.71.

B28: 46F_47F_49D_50I_52G_53A_54L_55F_67L_, Q9UKT9 (peptide)
chain: FFCDICGALFTQKGNLLRHIKL
Regarding B28, the “log2 fold change of degron read counts” value reads like this: under setting [1], 2.27; under setting [2], 1.43; under setting [3], 0.356; (compound: thalidomide) -1.44.
